ELG1 genotoxic: inducers of genotoxicity in HEK293T ELG1-luciferase cells; HEK293T ELG1-luciferase reporter, luminescence, 16 h; Potency, µM (highest dose often 46 µM), without a hit: at the highest dose activity change, positive = activation, most hits filed as activators; 330,000 compounds, 1.3% hits; note: % of control where 0% means no effect; nearly all actives have a fitted effect of over 60% in size
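Luminescence read-out: rising ELG1-luciferase signal, reflecting elevated ELG1 protein under genetic stress, flags genotoxic compounds. Cells were treated for 16 hr at 37 °C before ONE-Glo detection.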
Rab9 prom act: Rab9 promoter activation; Huh7 Rab9 promoter-luciferase reporter, luminescence, 24 h; Potency, µM (doses to about 9.22 µM), for inactives: top-dose activation, negative = inhibition, actives largely listed as activators; 320,000 compounds, 2.8% hits; AID 485297; note: % of control where 0% means no effect; nearly all actives have a fitted effect of over 60% in size
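Using Huh7 cells stably transfected with Rab9 promoter–luciferase, compounds were incubated 24 h at 37 °C, 5% CO2; luciferase luminescence was read 10 min after reagent addition.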
NPC1 promoter act: NPC1 promoter activation; Potency, µM (titrated, usually from 9.22 µM), inactives show top-dose activation, most hits filed as activators; 320,000 compounds, 2.4% hits; Huh7 NPC1 promoter luciferase reporter, 24 h; AID 485313; note: % of control where 0% means no effect; nearly all actives have a fitted effect of over 60% in size
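Quantitative HTS used a cell-based reporter: Huh7 cells stably bearing the NPC1 promoter upstream of luciferase were treated with compounds for 24 h, and promoter activation was read as luminescence.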
FLuc modulator: counter-screen for miR-21 project: firefly luciferase inhibitors or activators; purified FLuc, Km substrates, luminescence inhibition; 360,000 compounds, 6.9% hits; Potency, µM (titrated, usually from 57.5 µM), for inactives: top-dose activity change, negative = inhibition, most hits filed as inhibitors; AID 588342;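 note: plate controls were vehicle for no effect and reference inhibitor for full effect; nearly all actives have a fitted effect of over 55% in size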
Target sequence (P08659 whole entry, looked up): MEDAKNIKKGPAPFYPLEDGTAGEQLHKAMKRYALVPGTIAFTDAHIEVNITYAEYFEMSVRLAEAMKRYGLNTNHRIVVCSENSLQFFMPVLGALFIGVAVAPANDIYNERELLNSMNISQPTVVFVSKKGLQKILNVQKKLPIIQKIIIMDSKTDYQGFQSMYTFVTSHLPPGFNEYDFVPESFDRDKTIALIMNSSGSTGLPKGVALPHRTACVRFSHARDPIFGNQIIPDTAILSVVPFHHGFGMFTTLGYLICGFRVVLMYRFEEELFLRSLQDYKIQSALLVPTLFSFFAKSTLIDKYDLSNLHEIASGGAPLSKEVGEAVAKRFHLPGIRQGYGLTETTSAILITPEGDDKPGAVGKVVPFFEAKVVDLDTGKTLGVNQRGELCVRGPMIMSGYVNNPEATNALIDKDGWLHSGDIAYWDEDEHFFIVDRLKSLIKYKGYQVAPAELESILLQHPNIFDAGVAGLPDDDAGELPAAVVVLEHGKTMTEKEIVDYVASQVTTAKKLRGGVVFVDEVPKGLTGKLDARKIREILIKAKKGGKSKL
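Purified P. pyralis luciferase (10nM final) with 10uM D-luciferin and 10uM ATP (Km levels) in 50mM Tris acetate pH 7.5, 10mM Mg acetate, 0.01% Tween-20, 0.05% BSA; qHTS 6-point titration, ~60 µM downward; luminescence read.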
SMN2 splice up: enhancers of SMN2 splice variant expression; HEK293 SMN2-luciferase splicing reporter, luminescence, 30-36 h; Potency, µM (highest dose often 46.1 µM), without a hit: at the highest dose activity change, positive = activation, hits mostly activators; 210,000 compounds, 2.8% hits; AID 1458; note: % of control where 0% means no effect; nearly all actives have a fitted effect of over 55% in size
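qHTS luciferase splicing reporter: luminescence rises when SMN2 exon 7 is included in transfected HEK293 cells. Compound exposure lasted 30-36 h at 37C, with 4.5 mM final sodium butyrate as control, followed by a ONE-Glo read.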
The depositor's hits bear a star; ? = inconclusive; / = not tested or not shown; [ ] = dose if it differs, or a comment. Compounds with a hit are over-represented: about 7.5% of the library has one in this group of screens. Calls come from the whole dose curve; as a rule, active = well fitted curve in the direction sought with a large enough effect; inconclusive = small, poorly fitted or top-dose-only effect, or another doubt; inactive = no such curve, though single readings can be large; an effect the other way counts as inactive or inconclusive. Potency is the fitted concentration of half-maximal effect.

SMILES	ELG1 genotoxic	Rab9 prom act	NPC1 promoter act	FLuc modulator	SMN2 splice up
O=C(CCNC(=O)c1ccccc1)NCc1ccccc1F	11%	19%	10%	2.7µM*	/
O=C(O)/C=C/c1cccc(NC(=O)Nc2ccc([N+](=O)[O-])cc2)c1	0%	5%	-5%	7.6µM*	/
C(=C\c1ccccc1)/C=N/Nc1ccc2nncn2n1	5%	-4%	?	-13%	/
COc1ccccc1C(=O)CSc1ccccn1	?	?	28%	17µM*	28%
O=C(O)c1c(-c2ccccc2)oc2ccc(OCc3ccc(Cl)c(Cl)c3)cc12	/	/	/	15µM*	16%
CCc1ccc(NC(=O)c2ccc3c(c2)N(Cc2ccc(C)cc2)CCS3)cc1	/	/	/	?	25µM*
NNC(=O)c1cc(-c2ccccc2)sc1N	0%	29%	2%	?	/
CC/C(=N\Nc1ccc([N+](=O)[O-])cc1[N+](=O)[O-])c1ccc(O)cc1	-1%	-2%	0%	-1%	/
COc1ccc(C(=O)O/N=C(\N)c2ccccn2)c(OC)c1	1.5µM*	0.5µM*	0.5µM*	2.7µM*	/
Cn1c(C(=O)O)c(CC(=O)Nc2ccc3c(c2)OCCO3)c2ccccc21	?	5%	-1%	19µM*	-35%
COc1ccc(/C=C/c2nnc(NC(=O)CSc3ccc(Cl)cc3)s2)cc1	?	?	?	0%	10µM*
O=C(CN1C(=O)/C(=C/c2ccccc2)Sc2ccccc21)NCCCN1CCOCC1	0%[9.26 µM]	-2%	-1%	-6%	/
Clc1cc(Br)ccc1OCCN1CCOCC1	1%	-4%	-3%	-13%	-1%
O=C(CNC(=O)c1ccccc1F)NCc1ccccn1	2%	/	/	/	/
Cc1ccccc1-c1noc(-c2cc(-c3ccc(F)cc3)n[nH]2)n1	/	/	/	6%	/
Cc1cc(Cl)ccc1-n1c(CCC(=O)O)ccc1-c1cccs1	/	/	/	?	13%
CCc1ccc(OCC(=O)Nc2ccncc2)cc1	-2%	2%	0%	11µM*	/
O=C(c1cccs1)N(C(=O)c1cccs1)c1ccc(Br)cn1	2.1µM*	1.6µM*	?	?	?
Cc1cc(C)c2nc(NC(=O)c3ccco3)sc2c1	0.65µM*	0.56µM*	2.8µM*	0.54µM*	/
Cc1ccc(-c2nn(-c3ccc(F)cc3F)c3c2cnc2c(F)cccc23)cc1	/	/	/	-8%	/
CSc1ncccc1C(=O)Nc1nc2ccc(S(C)(=O)=O)cc2s1	4%	28%	13%	21µM*	9%
COc1ccc(-c2ccnc(-c3ccc(O)cc3)n2)cc1	?	-5%	-33%	?	21%
O=c1[nH]c(CSc2ccccn2)nc2c1oc1ccccc12	?	0.79µM*	3.5µM*	2.7µM*	1µM*
N#CCCN/N=C(/Cc1nc2ccccc2[nH]1)c1ccc(Cl)cc1	?	?	24%	27µM*	14µM*
O=C(O)c1ccc(NC(=O)c2cn(-c3ccccc3)nc2-c2cccc(Cl)c2)cc1	-1%	-1%	-6%	3.8µM*	/
SMILES	ELG1 genotoxic	Rab9 prom act	NPC1 promoter act	FLuc modulator	SMN2 splice up
O=C(Oc1ccc(-c2cnc3ccccc3n2)cc1)c1cccc([N+](=O)[O-])c1	7.3µM*	?	?	?	32µM*
Cc1cc(C)c2nc(N3CCN(C(=O)c4cccs4)CC3)sc2c1	26%	2%	-1%	?	/
Cc1ccc(NC(=O)Cn2cc(S(=O)(=O)c3ccc(C)cc3)c(=O)c3cc4c(cc32)OCO4)cc1	/	/	/	-6%	4%
COc1cccc(-c2nnc(-c3ccc(C(F)(F)F)cc3)o2)c1OC	?	?	26%	7.6µM*	18µM*
CCC(CC)C(=O)Nc1nnc(S(=O)(=O)N2CCc3ccccc32)s1	-4%	2%	-1%	-4%	/
O=C(Nc1cccc(C(=O)OCc2cc(=O)n3c4c(sc3n2)CCCC4)c1)c1ccccc1	/	/	/	2.4µM*	/
Cc1noc(C)c1COc1ccc(C(=O)Nc2nnc(CC(C)C)s2)cc1	2%	-18%	-9%	-2%	/
COc1ccc(/C(N)=N/OC(=O)CSc2ccc(C)cc2)cc1	11%	-1%	-2%	?	-18%
Cn1ccnc1SCC(=O)Nc1ccc(F)c([N+](=O)[O-])c1	2%	-6%	-2%	-3%	/
